Screens from PubChem BioAssay.
Compounds with a hit are over-represented: about 0.5% of the library has one in this group of screens.
GoLoco inh red – qHTS Assay for Inhibitors of RGS12 GoLoco Motif Activity (Red Fluorophore); Gai1:RGS12 GoLoco peptide FP, rhodamine, 10 min; Potency, µM (titrated, usually from 61.6 µM), inactives show at the top dose activity, negative = inhibition, actives largely listed as inhibitors; Guanine nucleotide-binding protein G(i) subunit alpha-1 (Homo sapiens), P63096; hit rate 0.44% among 230,000; active means well fitted inhibition curve with a large enough effect, not every such curve was filed as active; inactive means no such curve, though single readings can be large or run the other way; further: potency means the concentration at half of the fitted maximal effect; on the % scale 0 is the no-effect control and ±100 the full control effect; nearly all actives have a fitted effect of over 30% in size
TexasRed fluor – Total Fluorescence Counterscreen for Inhibitors of the Interaction of Thyroid Hormone Receptor and Steroid Receptor Coregulator 2 | Potency, µM (top dose mostly 106 µM), for inactives: at the top dose fluorescence change, negative = quenching | hit rate 0.29% among 280,000 | TRb/SRC2 Texas Red total fluorescence interference; active means well fitted curve in either direction with a large enough effect; inconclusive means small, poorly fitted or top-dose-only effect; further: potency means the concentration at half of the fitted maximal effect; on the % scale 0 is the no-effect control and ±100 the full control effect
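Flags fluorescent or light-absorbing compounds by total fluorescence, S + 2P, at 555 nm excitation and 632 nm emission. Mixture: 20 nM Texas Red SRC2 peptide, 0.6 uM human TRb LBD, 1 uM T3, 5% DMSO; compound exposure 5 h at ambient temperature.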
Menin MLL FP TR – qHTS Assay for Inhibitors Targeting the Menin-MLL Interaction in MLL Related Leukemias: Competition With Texas Red Labeled MLL-derived Mutant Peptide; O00255; Menin + Texas Red MLL mutant peptide, fluorescence polarization; Potency, µM (titrated, usually from 61.6 µM), without a hit: at the highest dose FP activity change, negative = inhibition, usual class: inhibitors; hit rate 0.23% among 270,000; AID 1768, 2009; active means well fitted inhibition curve with a large enough effect in the polarisation, with a control signal flat, not every such curve was filed as active; inconclusive means small, poorly fitted or top-dose-only effect, or effect the other way, or a change in a side signal; inactive means no such curve, though single readings can be large or run the other way; the % refers to the polarisation; further: potency means the concentration at half of the fitted maximal effect; % of control where 0% means no effect
CXXC DNA block – qHTS Fluorescence Polarization Assay for Inhibitors of MLL CXXC domain - DNA interaction | MLL-CXXC / FITC-HOXA9 DNA fluorescence polarization | Histone-lysine N-methyltransferase 2A (Homo sapiens), Q03164 | AID 2662, 2010 | Potency, µM (doses to about 115 µM), for the others: at the top dose activity change, negative = inhibition, most hits filed as inhibitors | hit rate 0.037% among 290,000; active means well fitted inhibition curve with a large enough effect in the polarisation, with a control signal flat, not every such curve was filed as active; inconclusive means small, poorly fitted or top-dose-only effect, or effect the other way, or a change in a side signal; inactive means no such curve, though single readings can be large or run the other way; the % refers to the polarisation; further: potency means the concentration at half of the fitted maximal effect
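Purified MLL-CXXC (added from a 7 uM solution) was preincubated 5 min at ambient with pinned compounds in 50 mM Tris-HCl pH 7.5, 50 mM NaCl, 1 mM DTT, 0.05% BSA. Fluorescein-labeled HOX-A9 DNA (50 nM solution) followed, 30 min, then polarization read.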
Menin-MLL FL inh – qHTS Assay for Inhibitors Targeting the Menin-MLL Interaction in MLL Related Leukemias: Competition With Fluorescein Labeled MLL-derived Peptide. Fluorescence polarization, fluorescein-MLL peptide displacement from menin. FP activity change, % at 61.4 µM. 290,000 tested, under 10 active. AID 1766, 2009; active means well fitted curve in the direction sought with a large enough effect in the polarisation, not every such curve was filed as active; inconclusive means small, poorly fitted or top-dose-only effect, or effect the other way, or a change in a side signal; inactive means no such curve, though single readings can be large or run the other way; the % refers to the polarisation; further: % of control where 0% means no effect
TRb-SRC2 inh – qHTS for Inhibitors of the Interaction of Thyroid Hormone Receptor and Steroid Receptor Coregulator 2; TRbeta-SRC2 peptide binding, fluorescence polarization; receptor liganded with 1 µM T3; Potency, µM (top dose mostly 106 µM), without a hit: at the highest dose activity change, negative = inhibition, actives largely listed as inhibitors; hit rate 0.065% among 280,000; AID 1469, 2008; active means well fitted inhibition curve with a large enough effect; inconclusive means small, poorly fitted or top-dose-only effect, or effect the other way;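 further: potency means the concentration at half of the fitted maximal effect; plate controls were bound peptide for no effect and peptide without receptor for full effect; nearly all actives have a fitted effect of over 50% in size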
Target sequence (P10828 whole entry, looked up): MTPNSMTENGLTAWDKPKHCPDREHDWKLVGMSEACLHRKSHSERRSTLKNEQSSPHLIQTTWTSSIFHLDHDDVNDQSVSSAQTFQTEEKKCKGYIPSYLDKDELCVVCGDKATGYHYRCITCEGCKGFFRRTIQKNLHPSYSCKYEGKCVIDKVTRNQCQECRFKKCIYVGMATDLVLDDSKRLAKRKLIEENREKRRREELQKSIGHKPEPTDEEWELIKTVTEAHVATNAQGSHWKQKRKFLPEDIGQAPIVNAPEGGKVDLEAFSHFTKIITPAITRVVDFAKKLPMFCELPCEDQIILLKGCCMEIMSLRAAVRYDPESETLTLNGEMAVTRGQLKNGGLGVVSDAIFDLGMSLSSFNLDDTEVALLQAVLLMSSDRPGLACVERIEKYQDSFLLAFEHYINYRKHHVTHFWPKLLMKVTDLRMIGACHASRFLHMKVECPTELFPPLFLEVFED
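Each compound concentration gave % activity, normalized to unbound and bound Texas Red SRC2 controls, from polarization read after 5 hr ambient incubation with T3-loaded human TRb LBD.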
The depositor's hits bear a star; ? = inconclusive; · = no result given; ! = not active in a repeat; [ ] = another dose, or the depositor's remark.

SMILES | GoLoco inh red | TexasRed fluor | Menin MLL FP TR | CXXC DNA block | Menin-MLL FL inh | TRb-SRC2 inh
Cc1cc(O)c(C=Nc2cccc(Cl)c2)c(=O)o1 | 156% | 45µM*[fluorescent] | ? | 29% | ? | ?
CO[C@]12C[C@@H](COC(=O)c3cncc(Br)c3)CN(C)[C@@H]1Cc1cn(C)c3cccc2c13 | 13µM*! | 0% | -12%[24.8 µM] | · | ? | -4%
COc1ccc(CC(C)NS(=O)(=O)c2ccc3c(c2)CCN3S(C)(=O)=O)cc1OC (centres undefined) | · | 7.1µM*[quencher] | · | 16% | · | -5%
COc1ccc(N=Cc2c(O)cc(C)oc2=O)cc1 | 30% | 0% | 20% | ? | 4 | -17%
CN(C)Cc1cc(O)c(CN(C)C)cc1O | 4µM* | ? | · | 6% | ? | -26%
CC(C)C(=O)N(Cc1ccccc1)c1ccccn1 | 8% | 2% | 0% | -5% | 4 | -3%
COc1cc(/C=N/NC(=O)c2cc(-c3ccco3)nc3ccccc23)cc(OC)c1O | -2% | -6% | · | 0% | 2 | -2%
O=Cc1ccccc1C=O | 6% | 40µM*[quencher] | 31% | ? | 10 | ?
Cc1ccc(C)c(NC(=O)C(c2ccccc2)N2Cc3ccccc3C2=O)c1 (centres undefined) | · | 100µM*[quencher] | · | · | · | -29%
Cc1c(C(=O)Nc2nc3ccccc3[nH]2)oc2ccccc12 | 13µM* | -52% | 38% | 23% | 6 | -6%
COC(=O)c1ccc(NC(=O)C(c2ccccc2)N2Cc3ccccc3C2=O)cc1 (centres undefined) | · | ? | · | · | · | -8%
O=C(Nc1cccc(Cl)c1)OCC#CCCl | · | 7.9µM*[fluorescent] | ? | · | ? | 0.79µM*
Cn1c(=Nc2ccc(N3CCOCC3)cc2)ccc2ccccc21 | 0.32µM* | -2% | -1% | 0% | -1 | -4%
CCOc1ccccc1NC(=O)c1c(NCc2sccc2C)sc2c1CCC(C)C2 (centres undefined) | · | 0.14µM*[quencher] | · | · | · | ?
O=C(O)c1cc(C(=O)O)c(C(=O)N(Cc2cccc(Oc3ccccc3)c2)[C@H]2CCCc3ccccc32)cc1C(=O)O | · | 3% | 21% | · | -1 | -2%
Cc1csc(NC(=O)CSc2nnc(NC(=O)COc3ccc(Cl)cc3)s2)n1 | 37% | -3%[53 µM] | 25µM* | 13% | 18 | -1%[53 µM]
O=C(O)[C@H]1[C@H](C(=O)O)[C@H](C(=O)O)C[C@@H]1C(=O)O | -2%[14.2 µM] | · | · | · | · | ·
Fc1ccc(-c2noc3ncnc(N4CCN(c5ccccc5)CC4)c23)cc1 | · | -3% | · | · | · | -2%
CC(=O)c1ccc(NC(=O)CSc2nc(N)c3cc4c(nc3n2)CCCC4)cc1 | 56% | 89µM*[quencher] | 7% | 4% | 12 | -22%
CCc1ccc(CN(C(=O)Nc2cccc(Cl)c2)c2ccccn2)cc1 | · | 355µM*[quencher] | · | · | · | -11%
CCCCC#CC1C=CC(OC(C)=O)C(COC(C)=O)O1 (centres undefined) | · | ? | -5%[11.7 µM] | · | -3[11.7 µM] | 0%[11.2 µM]
CC1=C(C#N)C(=O)OC(C)(C)C1 | -46% | 45µM*[fluorescent] | -26% | 2% | ? | ?
CCOc1ccccc1-n1nnnc1SCC(=O)Nc1cc2oc3ccccc3c2cc1OC | 13% | -3% | 10µM* | 33% | 6 | -5%
CCC(=O)N1CCc2cc(Br)cc(S(=O)(=O)N3CCCC(C(=O)NCc4cccc(OC)c4)C3)c21 (centres undefined) | · | 0.0079µM*[quencher] | · | · | · | -10%
NC(=O)SCC(=O)Nc1cccc(Cl)c1 | 35% | -4% | 22µM* | 12% | 10 | -3%
